Most compounds without a hit are left out; they make up all but 12% or so of the library.
JMJD2A Tudor inh = inhibitors of human JMJD2A Tudor domain | 390,000 tested, 4.4% active | Potency, µM (doses to about 114 µM), usual class: inhibitors | O75164 | AlphaScreen JMJD2A-Tudor / H3K4me3 peptide binding | AID 504339; note: nearly all actives have a fitted effect of over 50% in size
Target sequence (O75164 whole entry, looked up, the tested form may be a part): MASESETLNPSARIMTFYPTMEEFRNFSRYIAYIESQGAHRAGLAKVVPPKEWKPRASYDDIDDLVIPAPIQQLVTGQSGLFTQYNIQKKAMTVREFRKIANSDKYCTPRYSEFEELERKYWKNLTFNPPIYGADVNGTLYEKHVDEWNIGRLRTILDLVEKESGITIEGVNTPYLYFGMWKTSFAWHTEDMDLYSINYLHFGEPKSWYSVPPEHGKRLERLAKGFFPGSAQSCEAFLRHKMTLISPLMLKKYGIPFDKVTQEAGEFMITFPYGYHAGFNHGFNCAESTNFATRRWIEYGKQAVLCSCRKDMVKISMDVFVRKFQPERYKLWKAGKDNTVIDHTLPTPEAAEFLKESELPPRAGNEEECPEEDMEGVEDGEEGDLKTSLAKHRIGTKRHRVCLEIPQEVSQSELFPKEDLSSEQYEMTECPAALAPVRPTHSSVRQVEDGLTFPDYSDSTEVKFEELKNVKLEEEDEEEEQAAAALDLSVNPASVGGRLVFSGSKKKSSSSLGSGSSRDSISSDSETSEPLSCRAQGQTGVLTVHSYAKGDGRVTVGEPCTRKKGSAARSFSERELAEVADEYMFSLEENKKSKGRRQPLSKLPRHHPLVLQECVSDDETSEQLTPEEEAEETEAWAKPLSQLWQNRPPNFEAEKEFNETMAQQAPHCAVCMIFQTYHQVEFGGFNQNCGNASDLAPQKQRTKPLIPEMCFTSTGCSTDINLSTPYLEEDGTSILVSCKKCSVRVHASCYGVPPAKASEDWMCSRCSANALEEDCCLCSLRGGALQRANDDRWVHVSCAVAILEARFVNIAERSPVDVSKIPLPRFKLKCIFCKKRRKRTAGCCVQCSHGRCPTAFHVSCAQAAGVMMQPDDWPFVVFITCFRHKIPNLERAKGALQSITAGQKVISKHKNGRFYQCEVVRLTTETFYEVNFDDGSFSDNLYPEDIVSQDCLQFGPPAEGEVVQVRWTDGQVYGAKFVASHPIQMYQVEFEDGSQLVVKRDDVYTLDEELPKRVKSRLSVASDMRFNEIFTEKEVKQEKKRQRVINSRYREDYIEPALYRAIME
Sfp inh = Sfp phosphopantetheinyl transferase inhibition. Biochemical Sfp PPTase activity, qHTS. Potency, µM, hits mostly inhibitors. 310,000 tested, 3.5% active. AID 1490;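 note: the enzyme is Sfp with the accession as filed and its product quenches rhodamine fluorescence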
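With Hepes-Na pH 7.6 buffer containing 10 mM MgCl2, Sfp (15 nM) modified BHQ-2-YbbR (12.5 uM) using rhodamine-CoA (5 uM). Two reads 30 minutes apart at 525/598 nm yielded each well's rate.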
G9a block = G9a (human) methyltransferase inhibition; 350,000 tested, 8.8% active; AID 504332; G9a H3K9 monomethylation, AlphaScreen, 2 h; Potency, µM (top dose mostly 102 µM), hits mostly inhibitors; note: nearly all actives have a fitted effect of over 75% in size
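AlphaScreen read-out: biotin-H3K9 peptide (500 nM) methylation by 20 nM enzyme with 20 uM SAM, 2 h at room temperature after 15 min compound preincubation; anti-monomethyl H3K9 antibody plus donor/acceptor beads, 10 min dark.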
BAZ2B block = BAZ2B (human) inhibition; Q9UIF8; AlphaScreen BAZ2B-H3K14Ac peptide displacement; Potency, µM (top dose mostly 114 µM), actives largely listed as inhibitors; 360,000 tested, 4.4% active; note: nearly all actives have a fitted effect of over 60% in size
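In this displacement format the biotinylated H3(5-23) peptide acetylated at Lys14 serves as ligand at 50 nM, with BAZ2B at 50 nM in PBS pH 7.4 containing 0.01% Tween-20. Donor and acceptor beads are 10 ug/mL final.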
HP1b chromo inh = blocks HP1-beta chromodomain binding to methylated histone tails; AlphaScreen HP1-beta / biotin-H3K9me3 peptide binding; Potency, µM (doses to about 114 µM), most hits filed as inhibitors; 390,000 tested, 0.56% active; note: nearly all actives have a fitted effect of over 70% in size
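Compound inhibition of the preformed complex between 50 nM HP1-beta and 50 nM biotinylated H3K9me3 peptide was read by AlphaScreen. Buffer was PBS pH 7.4 with 0.01% Tween-20. Incubations ran 30 min at room temperature, with 10 ug/mL donor/acceptor beads.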
Large screens that a line does not name were inactive; ! = not active in a repeat. Calls come from the whole dose curve; as a rule, active = well fitted curve in the direction sought with a large enough effect; inconclusive = small, poorly fitted or top-dose-only effect, or another doubt; inactive = no such curve, though single readings can be large; an effect the other way counts as inactive or inconclusive.

CCCCNC(=O)c1ccc2c(c1)NC(=O)C(CS(=O)(=O)Cc1ccc(F)cc1Cl)N2 (centres undefined)	G9a block inconclusive (no result: Sfp inh)
CCOc1cc(C(=S)N2CCC(O)CC2)ccc1OS(=O)(=O)c1ccc(Br)cc1	JMJD2A Tudor inh inconclusive, Sfp inh inconclusive, G9a block 8.9µM, BAZ2B block inconclusive, HP1b chromo inh inconclusive
Cc1ccc(C)c(NC(=O)CCN2CCCC(C)C2)c1 (centres undefined)	none (no result: G9a block)
COc1cc(OC)c(NC(=O)c2noc3c2CSc2ccccc2-3)cc1Cl	G9a block 1.58µM (no result: Sfp inh)
COc1ccc(-c2nnn(CC(=O)N(CC(=O)NC3CCCC3)c3ccccc3)n2)cc1OC	JMJD2A Tudor inh 17.8µM
Cc1cc(N=Cc2c(O)ccc3ccccc23)no1	JMJD2A Tudor inh 28.2µM, G9a block 1.12µM
CC(NC(=O)Cc1ccc(F)cc1)c1ccccc1 (centres undefined)	none
Cc1ccc(CCNC(=O)CN2N=C(c3ccc(C)cc3)CCC2=O)cc1	none (no result: Sfp inh)
Cc1nc(N)c(C#N)c(-c2ccc3c(c2)OCO3)c1C	none
C/C=C/c1ccc(OCC(=O)Nc2cc(S(=O)(=O)N3CCOCC3)ccc2N2CCCC2)c(OC)c1	G9a block 50.1µM (no result: Sfp inh)
O=C(O)/C=C\C(=O)Nc1ccccc1N1CCN(c2ccccc2)CC1	Sfp inh inconclusive, G9a block 45µM, BAZ2B block inconclusive
CCCSC1=C(C#N)C(c2cc(OC)ccc2OC)CC(=O)N1 (centres undefined)	none
Cc1ccccc1NS(=O)(=O)c1nnc(NC(=O)c2ccccc2C)s1	JMJD2A Tudor inh inconclusive, BAZ2B block 28µM!
COc1cccc(/C=N/n2c(-c3n[nH]c4c3CCC4)n[nH]c2=S)c1O	JMJD2A Tudor inh 7.94µM, Sfp inh 25.1µM, G9a block 1.41µM, HP1b chromo inh inconclusive
O=C1C2C(C(=O)N1/N=C/c1cc(Br)cc([N+](=O)[O-])c1O)C1C=CC2C12CC2 (centres undefined)	JMJD2A Tudor inh 79µM, G9a block inconclusive, BAZ2B block inconclusive, HP1b chromo inh inconclusive
Cc1ccc(/C=N/Nc2ccc(Cl)c(C(=O)O)c2)s1	G9a block inconclusive, BAZ2B block inconclusive
CCn1cnc2sc(C(=O)N(Cc3ccc(N(C)C)cc3)Cc3ccco3)c(C)c2c1=O	JMJD2A Tudor inh 50µM, Sfp inh inconclusive, G9a block 16µM, BAZ2B block 45µM, HP1b chromo inh 35µM
COC(=O)c1ccc(NC(=O)C2CCCN2S(=O)(=O)c2ccc(C)cc2)cc1 (centres undefined)	none
Cc1ccc2c(c1)C1CN(C)CCC1N2Sc1ccccc1[N+](=O)[O-] (centres undefined)	JMJD2A Tudor inh 32µM, G9a block inconclusive, BAZ2B block 16µM, HP1b chromo inh inconclusive
CCN1CCc2[nH]c3ccccc3c2C1	none
CC1CCCN(c2ncnc3c2cnn3-c2ccccc2)C1 (centres undefined)	Sfp inh 89.1µM
Cn1c(SSc2ccc(-c3cccnc3)n2C)ccc1-c1cccnc1	JMJD2A Tudor inh 50.1µM, HP1b chromo inh inconclusive (no result: Sfp inh, G9a block, BAZ2B block)
Cc1ccc(S(=O)(=O)N(C)CC(=O)N2CCOCC2)cc1	JMJD2A Tudor inh 79.4µM, HP1b chromo inh inconclusive
Cn1c(=O)c2cn(Cc3ccc(Cl)cc3)cc2n(C)c1=O	G9a block 16µM
O=C(O)c1cnn2cc(-c3[nH]ncc3[N+](=O)[O-])cnc12	JMJD2A Tudor inh 22µM, G9a block inconclusive, BAZ2B block inconclusive
COc1ccccc1NC(=S)N1CCCc2ccccc21	none
O=S(=O)(Nc1cccc2c1ccc1cccn12)c1cccs1	BAZ2B block inconclusive
CCc1ccc(OCC(=O)N(Cc2ccc(C)o2)C2CCS(=O)(=O)C2)cc1 (centres undefined)	JMJD2A Tudor inh 56µM (no result: Sfp inh)
Nc1c(-c2ccc(Cl)cc2)cnn1-c1ccccc1	none
C=CCc1cccc(/C=N/c2ncn[nH]2)c1O	none
CC[n+]1ccc(/C=C2\Sc3ccccc3N2CCCS(=O)(=O)[O-])c2ccccc21	JMJD2A Tudor inh inconclusive, BAZ2B block 50µM, HP1b chromo inh inconclusive (no result: G9a block)
Cc1cccc(-n2c(-c3ccco3)n[nH]c2=S)c1	JMJD2A Tudor inh 5.6µM, G9a block 2µM
Cc1nc2ccc(NC(=O)Cc3ccc4c(c3)OCCO4)cc2s1	none
Cc1nc2ccccc2nc1SCC(=O)c1ccccc1	Sfp inh 45µM, G9a block inconclusive
Cc1ccc(/C(O)=C/c2nc3cc(C)ccc3oc2=O)cc1	none (no result: G9a block)
O=C(c1ccnc(Cl)c1)N1CCCC(Nc2ccc(F)cc2)C1 (centres undefined)	none
O=C1c2c(O)cccc2C(C2OC(CO)[C@@H](O)[C@H](O)[C@H]2O)c2cc(CO)cc(O)c21 (some centres undefined)	G9a block inconclusive (no result: Sfp inh)
COc1ccc(OC)c(N2C(=O)c3cccnc3C2=O)c1	BAZ2B block 79µM
CC1CCc2c(sc(/N=C/c3cccnc3)c2C(N)=O)C1 (centres undefined)	Sfp inh 50µM
Cc1cc2cc(CNS(=O)(=O)c3ccc4ccccc4c3)ccc2n1C	JMJD2A Tudor inh inconclusive, G9a block inconclusive, BAZ2B block inconclusive
CCCCSCc1[nH]c(=O)[nH]c1C(=O)CCCCC(=O)OCC	G9a block inconclusive, BAZ2B block inconclusive
CCOC(=O)c1ccc(NC(=O)c2ccc(-c3cccc(Cl)c3C)o2)cc1	none (no result: Sfp inh)
CC(C)c1ccc(OCC(O)CN2CCN(c3ccccc3)CC2)cc1 (centres undefined)	G9a block inconclusive, BAZ2B block 56.2µM
Cc1ccccc1OCC(=O)OC(C(=O)c1ccccc1)c1ccccc1 (centres undefined)	none
CCc1cccc2c(C(=O)CCl)c[nH]c12	G9a block inconclusive
CC(=O)c1cccc(NC(=O)c2ccc(NC(=O)CC3SC(N4CCCCC4)=NC3=O)cc2)c1 (centres undefined)	none
CC(=O)N1c2ccccc2C(=O)C1N(C)c1ccc(C)cc1 (centres undefined)	G9a block inconclusive
Cc1nnc(C)n1/N=C/c1cc(Br)cc(Br)c1O	G9a block 1.6µM, BAZ2B block 50µM
O=C(CCN1CCCCCC1)Nc1ccc2c(c1)OCCO2	JMJD2A Tudor inh 5µM, G9a block inconclusive, BAZ2B block 56µM, HP1b chromo inh inconclusive
